Data on five compounds can be found in PubChem BioAssay.

Experiment [1] is described as follows: rapamycin-like changes in RPL19A-GFP expression – cell-based, S. cerevisiae, multiplex flow cytometry, primary screen (AID 1862; in the data active = percent of DMSO control GFP below about 86%;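 also: lower values mimic rapamycin by blocking the RPL19A rise seen in DMSO cells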). As to conditions: S. cerevisiae RPL19A-GFP strain, flow cytometry fluorescence, 3 h; at 10 µM; stronger effect = lower value. (In general: A flow cytometer gives signals particle by particle.)
A short description of experiment [2]: TOR pathway GLN3 branch reporter MEP2-GFP changes – S. cerevisiae, multiplex flow cytometry, primary screen (AID 1867;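 active = GFP response, as percent of the DMSO control, above the screen-wide mean plus 3 SD, about 139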;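 also: median GFP channel fluorescence of barcode-gated MEP2-GFP cells measured by flow cytometry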). As to conditions: S. cerevisiae MEP2-GFP strain, 3 h, at 10 µM, stronger effect = higher value, 100% means same as DMSO wells.
Experiment [3] can be described thus: TOR pathway RTG branch CIT2 reporter changes – S. cerevisiae, GFP fusion, multiplex flow cytometry, primary screen (AID 1870;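 active = percent response above a set limit, the screen-wide mean plus 3 SD, cut at about 130% in these data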;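 also: barcoded CIT2-GFP strain pooled with four other GFP strains with rapamycin as positive control; median GFP fluorescence per well over plate mean of DMSO wells so 100% = DMSO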). To be noted: S. cerevisiae CIT2-GFP expression, 3 h, at 10 µM, stronger effect = higher value.
Experiment [4] is described as follows: TOR pathway LAP4-GFP level changes – S. cerevisiae, multiplex flow cytometry, primary screen (AID 1873;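 active = GFP signal, as percent of the solvent control, above the screen mean plus 3 SD, about 149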). To be noted: S. cerevisiae LAP4-GFP expression, 3 h, at 10 µM, stronger effect = higher value.
The nature of experiment [5]: reduced mouse 2C T cell binding to pMHC/ICAM-1 vesicles – MLPCN validation set, flow cytometry, LFA-1/ICAM-1 modulator project, pilot screen (AID 2523;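 active = response below a set limit, under 55% cells CD8-positive and vesicle-bound, and CD8 cells' 90th-percentile brightness under 279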;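 as to vesicle binding response: mean PE anti-B7-1 fluorescence of CD8+ cells relative to row control; 100% = QL9-loaded vesicles with DMSO vehicle in the same plate row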). As to conditions: 2C mouse CD8+ T cells, at 7 µM, stronger effect = lower value; double positive events: measured here: CD8+/vesicle+ event percentage.
The target in experiment [6] is Integrin beta-1 (Homo sapiens) + Integrin alpha-4 (Homo sapiens) (UniProt P13612+P05556). Description: alpha4beta1 integrin LIBS antibody binding reduction – U937 cells, HUTS-21 mAb, flow cytometry, validation set, VLA-4 allosteric modulator project, pilot screen (AID 2674;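 active = inhibition above 50%, about 3 SD of the validation set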;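 also: antibody binding induced by the VLA-4 ligand LDV present at three times its Kd; 0% = LDV ligand with antibody and no compound and 100% = antibody without LDV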). To be noted: HUTS-21 LIBS mAb binding, at 6.7 µM, stronger effect = higher value, binding induced by LDV ligand.

A short description of experiment [7]: calorie-restriction mimetic ROS inhibitors, yeast – validation compound set, pilot screen (AID 2706).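 Also: yeast exposed to compound for one week at 30 degrees C before staining; 100% = mean of all compound wells on the same plate.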 As to conditions: S. cerevisiae aging, superoxide DHE fluorescence; at 10 µM, stronger effect = lower value.
Experiment [8] deals with Beta-adrenergic receptor kinase 1 (Homo sapiens) (UniProt P25098). The experiment in a line: GRK2 binders displacing RNA aptamer, biochemical, validation, human GRK2, bead flow cytometry (AID 488806;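 active = aptamer binding inhibition above 30%, about 3 SD of noise from non-fluorescent compounds; inactive = inhibition at or below 30%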). To be noted: bead-bound GRK2, FAM-aptamer displacement, at 10 µM, stronger effect = higher value.
In experiment [9] the target is Beta-2 adrenergic receptor (Homo sapiens) (UniProt P07550). The experiment in a line: agonist-induced loss of surface beta2AR – cell-based, FAP fluorogen, flow cytometry, validation set, pilot screen (AID 504459;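 active = percent response above 42, roughly 3 SD of non-fluorescent test compounds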;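 also: agonist-driven loss of surface beta2AR via internalization measured by FAP dye flow cytometry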). As to conditions: Am2.2-beta2AR cells, at 10 µM, stronger effect = higher value.
Experiment [10] concerns the target AP-2 complex subunit beta (Homo sapiens) (UniProt P63010). The experiment in a line: beta-arrestin/AP2 interaction blockers – biochemical, validation set, GST-AP2 beads, flow cytometry, pilot screen (AID 504541;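 active = inhibition above 54%, about 3 SD of non-fluorescent compounds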;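 also: AP2 carries R879A mutation and is captured from E. coli lysate; bead-bound FITC arrestin peptide fluorescence measuring arrestin peptide binding to AP2; 0% = DMSO wells and 100% = excess unlabeled arrestin peptide control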). As to conditions: FITC arrestin peptide, at 10 µM, stronger effect = higher value, AP2 beta2 appendage fragment, R879A mutant.
Experiment [11] in a line: cytosolic pH regulators acting via V-ATPase – S. cerevisiae, pHLuorin, HTS validation (AID 504600; in the data active = response above about 15%;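 also: plate controls were DMSO for no effect and reference compound for full effect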). As to conditions: V-ATPase proton transport, at 10 µM, stronger effect = higher value.
For experiment [12], the system named is anti-desmoglein-3 scFv antibody binding to human DSG3. Description: blockers of pathogenic pemphigus antibody–desmoglein-3 binding – biochemical, validation compound set, bead-based, flow cytometry, pilot screen (AID 588368;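 active = binding below the plate cutoff, the plate median minus 3 SD, with a reading above zero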;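 also: signal is the median channel fluorescence of bead-bound GFP antibody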). As to conditions: Protein G beads, DSG3-Fc, scFv-GFP binding, at 10 µM, stronger effect = lower value.
Experiment [13] is described as follows: Nile Red efflux blockade in pump-expressing yeast – validation compound set, multiplex, phenotypic, pilot screen (AID 588506;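 active = efflux inhibition above 0.42, the validation set average plus 4 SD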;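 also: Nile Red retained in cells so higher fluorescence means more efflux inhibition; 0 = negative control wells and 1 = enniatin B 25 µM full block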). As to conditions: S. cerevisiae pump-expressing triplex, Nile Red efflux flow cytometry; at 10 µM; stronger effect = higher value; the pumps come from Candida albicans.
Experiment [14] addresses ATP-binding cassette sub-family B member 6 (Homo sapiens) (UniProt Q9NP58). Description: blockers of ABCB6-driven porphyrin uptake – K562-ABCB6 cells, flow cytometry, validation set, pilot screen (AID 588550;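 active = inhibition above the screen-wide mean plus 3 SD, about 51%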;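 also: 0% = DMSO wells and 100% = benzethonium chloride 70 µM positive control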). To be noted: K562-ABCB6 porphyrin accumulation, 1 h, at 10 µM, stronger effect = higher value.
The nature of experiment [15]: AML differentiation inducers, ER-HoxA9 marrow cells – cell-based, GFP/MAC1 double positive, flow cytometry, validation set, primary screen (AID 588685;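 active = differentiation response of at least 50%, scaled between solvent and reference control, from cells with both markers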;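 also: compound exposure lasts four days before antibody staining and flow analysis; 0% = DMSO wells and 100% = 5 µM fulvestrant positive control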). To be noted: stronger effect = higher value, normalized: vehicle 0, fulvestrant 100.

Results filed as inconclusive are left out. Calls of active or inactive are those of the source.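 The calls were made as follows, unless noted: active = superoxide response below 65% of plate, a cut near 3 SD across the whole screen; inactive = the rest.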

Sequence of AP-2 complex subunit beta (Homo sapiens) (P63010 whole entry, looked up, the tested form may be a part, one chain of several): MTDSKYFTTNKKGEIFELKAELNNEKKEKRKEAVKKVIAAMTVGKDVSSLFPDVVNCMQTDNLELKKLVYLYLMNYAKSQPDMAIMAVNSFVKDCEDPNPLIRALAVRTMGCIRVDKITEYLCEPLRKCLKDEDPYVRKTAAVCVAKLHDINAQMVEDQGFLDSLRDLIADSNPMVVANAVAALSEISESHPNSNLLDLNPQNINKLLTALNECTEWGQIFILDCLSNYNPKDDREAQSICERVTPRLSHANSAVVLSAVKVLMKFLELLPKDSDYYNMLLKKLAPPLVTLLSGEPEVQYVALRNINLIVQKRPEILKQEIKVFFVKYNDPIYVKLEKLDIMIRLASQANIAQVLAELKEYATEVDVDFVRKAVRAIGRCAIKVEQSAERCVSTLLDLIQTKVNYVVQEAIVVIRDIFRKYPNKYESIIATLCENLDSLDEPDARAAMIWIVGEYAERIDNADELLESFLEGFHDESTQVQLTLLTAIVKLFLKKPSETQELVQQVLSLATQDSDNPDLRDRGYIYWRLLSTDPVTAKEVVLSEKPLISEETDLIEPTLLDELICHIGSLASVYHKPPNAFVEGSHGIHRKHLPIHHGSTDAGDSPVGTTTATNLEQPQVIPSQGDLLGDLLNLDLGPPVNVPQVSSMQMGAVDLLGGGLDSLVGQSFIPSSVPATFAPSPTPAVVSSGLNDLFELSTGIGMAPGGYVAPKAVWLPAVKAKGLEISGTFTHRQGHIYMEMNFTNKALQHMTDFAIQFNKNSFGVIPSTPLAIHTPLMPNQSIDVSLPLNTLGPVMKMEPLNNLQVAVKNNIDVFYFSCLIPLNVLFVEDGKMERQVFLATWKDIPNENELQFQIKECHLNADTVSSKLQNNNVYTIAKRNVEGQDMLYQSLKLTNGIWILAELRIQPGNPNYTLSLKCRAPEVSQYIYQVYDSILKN
Sequence of Integrin beta-1 (Homo sapiens) + Integrin alpha-4 (Homo sapiens) (P05556 whole entry, looked up): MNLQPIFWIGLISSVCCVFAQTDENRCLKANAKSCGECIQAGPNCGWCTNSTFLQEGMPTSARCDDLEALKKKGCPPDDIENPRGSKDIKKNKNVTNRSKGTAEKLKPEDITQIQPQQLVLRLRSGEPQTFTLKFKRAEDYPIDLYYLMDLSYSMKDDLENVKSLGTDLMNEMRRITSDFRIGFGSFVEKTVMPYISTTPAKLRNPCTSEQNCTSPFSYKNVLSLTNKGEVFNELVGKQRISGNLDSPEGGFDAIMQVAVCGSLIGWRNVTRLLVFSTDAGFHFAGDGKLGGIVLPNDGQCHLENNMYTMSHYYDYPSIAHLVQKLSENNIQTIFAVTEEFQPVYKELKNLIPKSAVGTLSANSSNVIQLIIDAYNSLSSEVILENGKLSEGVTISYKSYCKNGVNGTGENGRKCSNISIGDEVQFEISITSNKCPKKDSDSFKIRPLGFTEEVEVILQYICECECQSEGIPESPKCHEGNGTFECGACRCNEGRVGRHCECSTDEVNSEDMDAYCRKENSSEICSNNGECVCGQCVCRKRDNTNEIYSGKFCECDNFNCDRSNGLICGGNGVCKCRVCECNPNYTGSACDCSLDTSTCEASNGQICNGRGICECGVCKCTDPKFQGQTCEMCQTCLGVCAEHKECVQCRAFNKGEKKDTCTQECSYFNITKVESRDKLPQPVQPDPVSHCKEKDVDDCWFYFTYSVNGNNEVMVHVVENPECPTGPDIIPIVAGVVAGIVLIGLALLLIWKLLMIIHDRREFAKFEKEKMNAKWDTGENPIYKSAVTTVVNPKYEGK
Sequence of Integrin beta-1 (Homo sapiens) + Integrin alpha-4 (Homo sapiens) (P13612 whole entry, looked up): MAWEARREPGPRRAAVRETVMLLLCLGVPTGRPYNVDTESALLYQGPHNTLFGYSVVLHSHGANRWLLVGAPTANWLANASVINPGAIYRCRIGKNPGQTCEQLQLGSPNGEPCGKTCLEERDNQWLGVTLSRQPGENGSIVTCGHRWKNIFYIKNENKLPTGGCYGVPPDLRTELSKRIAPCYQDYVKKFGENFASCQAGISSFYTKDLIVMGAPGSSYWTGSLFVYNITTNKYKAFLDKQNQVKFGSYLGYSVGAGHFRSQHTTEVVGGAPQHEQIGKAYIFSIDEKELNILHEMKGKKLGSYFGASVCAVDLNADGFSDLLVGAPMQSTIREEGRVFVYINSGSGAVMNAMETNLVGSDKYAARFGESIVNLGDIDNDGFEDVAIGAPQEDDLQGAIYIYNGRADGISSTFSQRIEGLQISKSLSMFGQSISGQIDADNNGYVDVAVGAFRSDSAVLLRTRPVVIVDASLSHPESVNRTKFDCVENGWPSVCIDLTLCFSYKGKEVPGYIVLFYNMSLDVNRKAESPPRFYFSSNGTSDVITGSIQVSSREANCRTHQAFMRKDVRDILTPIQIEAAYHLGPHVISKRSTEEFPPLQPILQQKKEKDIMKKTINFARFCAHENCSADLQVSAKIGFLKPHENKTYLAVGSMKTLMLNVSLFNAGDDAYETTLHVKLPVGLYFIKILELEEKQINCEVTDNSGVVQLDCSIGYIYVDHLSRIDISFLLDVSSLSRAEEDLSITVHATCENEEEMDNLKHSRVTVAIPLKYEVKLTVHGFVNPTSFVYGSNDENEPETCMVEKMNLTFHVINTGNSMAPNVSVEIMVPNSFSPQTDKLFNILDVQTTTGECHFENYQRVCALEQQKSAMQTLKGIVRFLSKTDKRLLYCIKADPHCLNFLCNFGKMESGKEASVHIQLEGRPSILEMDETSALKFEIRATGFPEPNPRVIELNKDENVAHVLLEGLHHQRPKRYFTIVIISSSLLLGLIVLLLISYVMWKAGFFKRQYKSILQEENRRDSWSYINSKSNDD
Sequence of ATP-binding cassette sub-family B member 6 (Homo sapiens) (Q9NP58 whole entry, looked up): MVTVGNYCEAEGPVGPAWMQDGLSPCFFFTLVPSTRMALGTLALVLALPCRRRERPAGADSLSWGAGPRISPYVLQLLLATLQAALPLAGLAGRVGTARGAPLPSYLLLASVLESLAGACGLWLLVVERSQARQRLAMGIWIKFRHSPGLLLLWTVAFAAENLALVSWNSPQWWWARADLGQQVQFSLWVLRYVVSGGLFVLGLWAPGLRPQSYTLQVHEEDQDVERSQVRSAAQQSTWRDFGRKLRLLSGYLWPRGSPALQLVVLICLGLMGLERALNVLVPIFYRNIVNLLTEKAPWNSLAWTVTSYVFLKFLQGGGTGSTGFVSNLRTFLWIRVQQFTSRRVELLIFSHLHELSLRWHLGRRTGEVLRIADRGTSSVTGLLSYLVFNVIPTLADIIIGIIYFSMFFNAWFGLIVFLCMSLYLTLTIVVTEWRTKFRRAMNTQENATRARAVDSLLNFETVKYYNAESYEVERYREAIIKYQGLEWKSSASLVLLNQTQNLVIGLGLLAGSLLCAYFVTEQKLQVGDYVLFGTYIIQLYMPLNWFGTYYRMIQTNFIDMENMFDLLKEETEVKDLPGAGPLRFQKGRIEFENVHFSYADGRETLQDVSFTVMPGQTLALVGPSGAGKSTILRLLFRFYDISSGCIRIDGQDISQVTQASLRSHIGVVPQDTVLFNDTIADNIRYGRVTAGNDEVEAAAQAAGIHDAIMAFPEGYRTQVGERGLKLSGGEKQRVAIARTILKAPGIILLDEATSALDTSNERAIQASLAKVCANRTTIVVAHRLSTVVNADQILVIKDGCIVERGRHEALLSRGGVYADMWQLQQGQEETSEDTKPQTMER
Sequence of Beta-adrenergic receptor kinase 1 (Homo sapiens) (P25098 whole entry, looked up): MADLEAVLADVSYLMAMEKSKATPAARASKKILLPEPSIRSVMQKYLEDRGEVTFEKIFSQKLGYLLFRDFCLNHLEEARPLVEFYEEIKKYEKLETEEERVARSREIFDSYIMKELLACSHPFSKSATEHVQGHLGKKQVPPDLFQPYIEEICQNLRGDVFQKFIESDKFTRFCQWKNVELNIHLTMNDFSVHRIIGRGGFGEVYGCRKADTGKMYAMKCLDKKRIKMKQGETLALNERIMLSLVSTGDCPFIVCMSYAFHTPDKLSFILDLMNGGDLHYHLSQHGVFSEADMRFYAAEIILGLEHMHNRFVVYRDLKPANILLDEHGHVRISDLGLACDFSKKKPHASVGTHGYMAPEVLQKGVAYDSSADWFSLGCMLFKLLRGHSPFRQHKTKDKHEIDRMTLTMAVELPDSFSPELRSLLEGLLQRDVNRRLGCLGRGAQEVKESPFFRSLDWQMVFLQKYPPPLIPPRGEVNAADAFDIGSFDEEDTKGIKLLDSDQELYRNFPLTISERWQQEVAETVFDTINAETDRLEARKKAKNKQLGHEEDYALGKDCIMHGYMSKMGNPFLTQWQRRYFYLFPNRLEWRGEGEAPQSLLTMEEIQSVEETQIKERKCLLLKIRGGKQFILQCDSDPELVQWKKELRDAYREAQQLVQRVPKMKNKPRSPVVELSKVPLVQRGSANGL
Sequence of Beta-2 adrenergic receptor (Homo sapiens) (P07550 whole entry, looked up): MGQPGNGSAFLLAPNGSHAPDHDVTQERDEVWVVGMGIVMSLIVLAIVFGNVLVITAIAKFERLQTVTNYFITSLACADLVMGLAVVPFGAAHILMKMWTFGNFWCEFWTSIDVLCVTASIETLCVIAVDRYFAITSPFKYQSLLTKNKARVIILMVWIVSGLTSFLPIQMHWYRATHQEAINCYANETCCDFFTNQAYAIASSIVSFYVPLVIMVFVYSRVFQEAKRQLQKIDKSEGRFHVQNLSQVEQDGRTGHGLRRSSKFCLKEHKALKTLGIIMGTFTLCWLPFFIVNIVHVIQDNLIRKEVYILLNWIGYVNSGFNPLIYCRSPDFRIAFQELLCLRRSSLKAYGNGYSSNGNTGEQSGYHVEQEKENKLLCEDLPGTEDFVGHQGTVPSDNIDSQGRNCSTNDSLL

For `Cc1cccc(C)c1NS(=O)(=O)c1ccc(NC(=O)c2ccc(Cl)c([N+](=O)[O-])c2)cc1`, the percent of DMSO control GFP in experiment [1] is 97.7% (inactive). The GFP response vs DMSO in experiment [2] was 110% (inactive); in [4] it was 72.6% (inactive). Further, the percent response of DMSO control in experiment [3] is 116% (inactive). The double positive events in experiment [5] turned out to be 62.8%. In addition, the vesicle binding response in experiment [5] was 163% (inactive). Moreover, the inhibition in experiment [6] is 9.37% (inactive); in experiment [10] it was 4.81% (inactive); in experiment [14], 9% (inactive). Also, in experiment [7], the superoxide response (% of plate) is 103% (inactive). The aptamer binding inhibition in experiment [8] is 0% (inactive). The response was -4.38% (inactive) in [9] and 13% (inactive) in experiment [11]. Moreover, the binding (% of control) in experiment [12] was 100% (inactive). Also, the efflux inhibition (fraction of control) in experiment [13] is -0.2 (inactive). Moreover, the differentiation response in [15] was 13.1% (inactive).

As for `Cc1cc(-c2ccccc2)nnc1NCCN1CCOCC1`, in experiment [1], the percent of DMSO control GFP is 102% (inactive). Besides, the results for the GFP response vs DMSO in experiment [2] and in experiment [4] were 114% (inactive) and 74.3% (inactive), respectively. The percent response of DMSO control in [3] is 93.9% (inactive). Besides, in experiment [5], the double positive events was determined as 67.8%. The vesicle binding response in experiment [5] is 223% (inactive). For the same compound, the results for the inhibition in experiment [6], in experiment [10] and in experiment [14] were 0.64% (inactive), -1.22% (inactive) and 19% (inactive), respectively. Further, the superoxide response (% of plate) in experiment [7] was 94.8% (inactive). For the same compound, the aptamer binding inhibition in experiment [8] is 32% (active). Further, the response in [9] is 2.57% (inactive); in experiment [11] it was -0.98% (inactive). In addition, the binding (% of control) in experiment [12] is 109% (inactive). For the same compound, the efflux inhibition (fraction of control) in [13] is 0 (inactive). The differentiation response in experiment [15] is 4.09% (inactive).

In the case of `COc1ccc(-c2coc3cc(O)cc(O)c3c2=O)cc1`, the percent of DMSO control GFP in [1] is 88.2% (inactive). The GFP response vs DMSO is 99.9% (inactive) in experiment [2] and 72.6% (inactive) in experiment [4]. For the same compound, in experiment [3], the percent response of DMSO control was 116% (inactive). This compound also displayed a double positive events in experiment [5] of 58.4%. In [5], the vesicle binding response is 199% (inactive). Also, the values for the inhibition in experiment [6], in experiment [10] and in experiment [14] were 5.49% (inactive), 1.72% (inactive) and 7% (inactive), respectively. The superoxide response (% of plate) in [7] is 106% (inactive). Moreover, the aptamer binding inhibition in experiment [8] was 0% (inactive). Further, the response is -6.34% (inactive) in experiment [9] and 1.71% (inactive) in [11]. For the same compound, in experiment [12], the binding (% of control) was 101% (inactive). Also, in experiment [13], the efflux inhibition (fraction of control) is -0.28 (inactive). Moreover, the differentiation response in experiment [15] is -9.83% (inactive).

As for `CCCCC[C@H](O)/C=C/[C@@H]1[C@@H](C/C=C\CCCC(=O)OC)[C@@H](O)C[C@H]1O`, in [1], the percent of DMSO control GFP was 97.4% (inactive). Besides, the GFP response vs DMSO in experiment [2] is 127% (inactive). For the same compound, the percent response of DMSO control in experiment [3] is 99.2% (inactive). Moreover, in experiment [5], the double positive events came out at 59.2%. Besides, in experiment [5], the vesicle binding response was 157% (inactive). Besides, the inhibition was -30.4% (inactive) in experiment [6], -11.2% (inactive) in experiment [10] and 13% (inactive) in experiment [14]. Besides, the superoxide response (% of plate) in experiment [7] is 171% (inactive). In experiment [8], the aptamer binding inhibition was 12% (inactive). Further, the response is 4.64% (inactive) in experiment [9] and -0.57% (inactive) in [11]. For the same compound, in experiment [12], the binding (% of control) was 116% (inactive). The efflux inhibition (fraction of control) in experiment [13] is 0.05 (inactive). For the same compound, in [15], the differentiation response was 2.46% (inactive).

As to `NC12CC3CC(CC(C3)C1)C2`, the percent of DMSO control GFP in experiment [1] is 94.4% (inactive). In addition, the GFP response vs DMSO is 119% (inactive) in experiment [2] and 78.7% (inactive) in experiment [4]. In [3], the percent response of DMSO control is 111% (inactive). Moreover, the double positive events in [5] came to 60.2%. Further, in experiment [5], the vesicle binding response is 195% (inactive). Further, the figures for the inhibition in experiment [6], in experiment [10] and in experiment [14] were -27.5% (inactive), 0.4% (inactive) and 15% (inactive), respectively. Moreover, the superoxide response (% of plate) in [7] is 96.9% (inactive). The aptamer binding inhibition in experiment [8] is -5% (inactive). For the same compound, the response in experiment [9] was -15.1% (inactive); in [11] it was 3.04% (inactive). The binding (% of control) in [12] was 102% (inactive). In addition, in [13], the efflux inhibition (fraction of control) was -0.24 (inactive). Further, the differentiation response in experiment [15] is -1.64% (inactive).

One may read the inhibition as the relative decrease from the control value, in per cent.
